According to PubChem BioAssay AID1159580 (chemical genetic matrix, 2015):
“And” between values parts separate entries of the source, which are not always exact repeats. Equal values may be shown once. Screen size: about 5,500 compounds; about 2,000 (36%) were called active. Inconclusive results (about 18%) are left out. No stated cut-off is given here; in the data, active means normalized growth mostly below about 0.91 (no sharp cut-off); inconclusive means no clear call, values can overlap the other calls; inactive means mostly above about 0.92. The list shows a part of the results.

Assay: chemical genetic growth profiling, strain panel (AID 1159580);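 further: tested at 20 µM; growth read once vehicle control cultures reached saturation at 30 °C; 1 = growth at the plate median or of vehicle wells; lower values mean less growth of the strain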
Details: growth OD

Measured: normalized growth

COc1ccc(Cc2nccc3cc(OC)c(OC)cc23)cc1OC
inactive: S. cerevisiae deletion strains, locus YJR066W, strain TOR1, active compounds read low 0.975 | S. cerevisiae deletion strains, locus YJR075W, strain HOC1, active compounds read low 0.995 | S. cerevisiae deletion strains, locus YKL009W, strain mrt4, active compounds read low 0.984 | S. cerevisiae deletion strains, locus YKL068W, active compounds read low 0.999 | S. cerevisiae deletion strains, locus YKL085W, strain MDH1 (second series), active compounds read low 0.991 | S. cerevisiae deletion strains, locus YKL085W, strain MDH1, active compounds read low 0.991 | S. cerevisiae deletion strains, locus YKL160W, strain elf1, active compounds read low 1.02 | S. cerevisiae deletion strains, locus YKL190W, strain CNB1, active compounds read low 1.01 | S. cerevisiae deletion strains, locus YKR001C, strain vps1, active compounds read low 0.961 | S. cerevisiae deletion strains, locus YKR026C, strain gcn3, active compounds read low 1 | S. cerevisiae deletion strains, locus YKR091W, strain srl3, active compounds read low 0.998 | S. cerevisiae deletion strains, locus YLL001W, strain dnm1, active compounds read low 1.01 | S. cerevisiae deletion strains, locus YLL026W, active compounds read low 1 | S. cerevisiae deletion strains, locus YLL041C, strain sdh2, active compounds read low 1 | S. cerevisiae deletion strains, locus YLR027C, strain aat2, active compounds read low 0.994 | S. cerevisiae deletion strains, locus YLR039C, strain RIC1, active compounds read low 1 | S. cerevisiae deletion strains, locus YLR058C, strain SHM2, active compounds read low 1.02 | S. cerevisiae deletion strains, locus YLR102C, strain apc9, active compounds read low 0.988 | S. cerevisiae deletion strains, locus YLR113W, strain HOG1, active compounds read low 0.975 | S. cerevisiae deletion strains, locus YLR221C, strain rsa3, active compounds read low 1.01 | S. cerevisiae deletion strains, locus YLR258W, strain gsy2, active compounds read low 1 | S. cerevisiae deletion strains, locus YLR262C, strain YPT6 (second series), active compounds read low 1.01 | S. cerevisiae deletion strains, locus YLR262C, strain YPT6, active compounds read low 1.01 | S. cerevisiae deletion strains, locus YLR268W, strain sec22, active compounds read low 0.967 | S. cerevisiae deletion strains, locus YLR320W, strain mms22, active compounds read low 1.01 | S. cerevisiae deletion strains, locus YLR330W, strain CHS5, active compounds read low 1.01 | S. cerevisiae deletion strains, locus YLR342W, strain FKS1 (second series), active compounds read low 0.996 | S. cerevisiae deletion strains, locus YLR342W, strain FKS1, active compounds read low 1.01 | S. cerevisiae deletion strains, locus YLR357W, strain rsc2, active compounds read low 0.972 | S. cerevisiae deletion strains, locus YLR370C, strain arc18, active compounds read low 0.992 | S. cerevisiae deletion strains, locus YLR371W, strain rom2, active compounds read low 0.999 | S. cerevisiae deletion strains, locus YLR384C, strain iki3, active compounds read low 1 | S. cerevisiae deletion strains, locus YLR418C, strain cdc73, active compounds read low 0.933 | S. cerevisiae deletion strains, locus YML016C, strain PPZ1, active compounds read low 1.01 | S. cerevisiae deletion strains, locus YML032C, strain rad52, active compounds read low 0.977 | S. cerevisiae deletion strains, locus YML120C, strain ndi1, active compounds read low 1 | S. cerevisiae deletion strains, locus YML124C, strain tub3, active compounds read low 0.988 | S. cerevisiae deletion strains, locus YMR058W, strain fet3, active compounds read low 1.01 | S. cerevisiae deletion strains, locus YMR078C, strain ctf18, active compounds read low 0.991 | S. cerevisiae deletion strains, locus YMR125W, strain sto1, active compounds read low 0.994 | S. cerevisiae deletion strains, locus YMR129W, active compounds read low 0.998 | S. cerevisiae deletion strains, locus YMR205C, strain PFK2, active compounds read low 1.02 | S. cerevisiae deletion strains, locus YMR223W, strain ubp8, active compounds read low 0.987 | S. cerevisiae deletion strains, locus YMR231W, strain pep5, active compounds read low 1.01 | S. cerevisiae deletion strains, locus YMR307W, strain GAS1, active compounds read low 0.988 and 0.997 | S. cerevisiae deletion strains, locus YNL067W, strain RPL9B, active compounds read low 1.01 | S. cerevisiae deletion strains, locus YNL071W, strain lat1, active compounds read low 1 | S. cerevisiae deletion strains, locus YNL128W, strain TEP1, active compounds read low 1.01 and 0.977 | S. cerevisiae deletion strains, locus YNL153C, strain GIM3, active compounds read low 1.01 | S. cerevisiae deletion strains, locus YNL175C, strain NOP13, active compounds read low 0.988 | S. cerevisiae deletion strains, locus YNL183C, strain NPR1, active compounds read low 0.946 | S. cerevisiae deletion strains, locus YNL197C, strain WHI3, active compounds read low 0.996 | S. cerevisiae deletion strains, locus YNL209W, strain ssb2, active compounds read low 1 | S. cerevisiae deletion strains, locus YNL224C, strain SQS1, active compounds read low 0.993 | S. cerevisiae deletion strains, locus YNL233W, strain BNI4, active compounds read low 1.02 | S. cerevisiae deletion strains, locus YNL248C, strain rpa49, active compounds read low 0.992 | S. cerevisiae deletion strains, locus YNL250W, strain rad50, active compounds read low 0.985 | S. cerevisiae deletion strains, locus YNL271C, strain bni1, active compounds read low 0.982 | S. cerevisiae deletion strains, locus YNL298W, strain CLA4, active compounds read low 0.999 | S. cerevisiae deletion strains, locus YNL307C, strain MCK1, active compounds read low 0.98 | S. cerevisiae deletion strains, locus YNL322C, strain KRE1 (second series), active compounds read low 1.01 | S. cerevisiae deletion strains, locus YNR049C, strain mso1, active compounds read low 0.999 | S. cerevisiae deletion strains, locus YNR052C, strain pop2, active compounds read low 0.986 | S. cerevisiae deletion strains, locus YOL006C, strain TOP1, active compounds read low 1.02 | S. cerevisiae deletion strains, locus YOL012C, strain htz1 1.11 | S. cerevisiae deletion strains, locus YOL147C, strain pex11, active compounds read low 0.988 | S. cerevisiae deletion strains, locus YOR001W, strain rrp6, active compounds read low 0.965 | S. cerevisiae deletion strains, locus YOR061W, strain CKA2, active compounds read low 1.01 | S. cerevisiae deletion strains, locus YOR069W, strain VPS5, active compounds read low 1.01 | S. cerevisiae deletion strains, locus YOR070C, strain gyp1, active compounds read low 0.999 | S. cerevisiae deletion strains, locus YOR080W, strain dia2, active compounds read low 0.997 | S. cerevisiae deletion strains, locus YOR083W, strain WHI5 (second series), active compounds read low 1 | S. cerevisiae deletion strains, locus YOR083W, strain WHI5, active compounds read low 1.03 | S. cerevisiae deletion strains, locus YOR106W, strain vam3, active compounds read low 1.02 | S. cerevisiae deletion strains, locus YOR136W, strain idh2, active compounds read low 0.998 | S. cerevisiae deletion strains, locus YOR144C, strain elg1, active compounds read low 1 | S. cerevisiae deletion strains, locus YOR184W, strain ser1, active compounds read low 0.984 | S. cerevisiae deletion strains, locus YOR231W, strain MKK1, active compounds read low 0.984 | S. cerevisiae deletion strains, locus YOR265W, strain rbl2, active compounds read low 1 | S. cerevisiae deletion strains, locus YOR270C, strain vph1, active compounds read low 0.998 | S. cerevisiae deletion strains, locus YOR290C, strain snf2, active compounds read low 0.993 | S. cerevisiae deletion strains, locus YOR316C, strain cot1, active compounds read low 1 | S. cerevisiae deletion strains, locus YPL051W, strain arl3, active compounds read low 0.998 | S. cerevisiae deletion strains, locus YPL055C, strain LGE1, active compounds read low 0.983 | S. cerevisiae deletion strains, locus YPL078C, strain atp4, active compounds read low 0.998 | S. cerevisiae deletion strains, locus YPL106C, strain sse1, active compounds read low 1 | S. cerevisiae deletion strains, locus YPL240C, strain hsp82, active compounds read low 1.01 | S. cerevisiae deletion strains, locus YPL241C, strain CIN2, active compounds read low 1.01 | S. cerevisiae deletion strains, locus YPL256C, strain CLN2, active compounds read low 1.02 | S. cerevisiae deletion strains, locus YPR119W, strain clb2, active compounds read low 0.99 | S. cerevisiae deletion strains, locus YPR141C, strain kar3, active compounds read low 0.988 | S. cerevisiae deletion strains, locus YPR163C, strain tif3, active compounds read low 0.974 | S. cerevisiae deletion strains, locus YPR167C, strain met16, active compounds read low 0.991 | S. cerevisiae deletion strains, strain wtn01, active compounds read low 0.985 | S. cerevisiae strains, strain wild type, active compounds read low 1.01
